Reference: publication PMC4552634, “A New Set of Chemical Starting Points with Plasmodium falciparum Transmission-Blocking Potential for Antimalarial Drug Discovery” (PLoS ONE, 2015)
In all, about 13,000 compounds went through this assay and about 3,200 (25%) showed an effect of 50% or more. The list shows a part of the results.

The compounds below were run on P. falciparum stage V gametocytes. Settings: 48 h, 5 µM; inhibitor.
Set-up: BacTiter-Glo ATP luminescence viability of purified stage V gametocytes in 384-well plates, per cent inhibition versus DMSO

| SMILES | % Inhibition [%] |
| --- | --- |
| c1csc(-c2nc(N3CCCCC3)ncc2-c2ccsc2)n1 [TCMDC-125370] | 9.865 |
| CC[C@H](C)CNC(=O)c1cncc(-c2cccc(CN(C)C3CCN(C)CC3)c2)c1 [TCMDC-134225] | 17.67 |
| CCN(CC)CCOc1ccc(C(O)(C#CC(O)(c2ccc(OCCN(CC)CC)cc2)c2ccc([N+](=O)[O-])cc2)c2ccc([N+](=O)[O-])cc2)cc1 (stereo not shown) [TCMDC-137201] | 116.9 |
| O=C(Nc1ccccc1)Nc1cccc(-c2nn3c(OCC4CCCCN4)cccc3c2-c2ccncc2)c1 (stereo not drawn) [TCMDC-135465] | 63.4 |
| CO/C(=C\C=C\c1cc2cc(Cl)c(Cl)cc2[nH]1)C(=O)NC1CC(C)N(C)C(C)C1 (stereo not shown) [TCMDC-139085] | -67.29 |
| O=C(CSc1cccc[n+]1[O-])c1ccc(Cc2ncc(C(F)(F)F)cc2Cl)s1 [TCMDC-125823] | 10.92 |
| CN1CCC(NCc2cccc(-c3ccc(S(=O)(=O)NCc4ccccc4)cc3)c2)CC1 [TCMDC-132213] | 49.72 |
| COc1cccc(NC(=O)Nc2c(-c3cccc(C(F)(F)F)c3)c(C(F)(F)F)nn2C)c1 [TCMDC-124575] | 19.24 |
| Cc1cc(-c2ccc3c(c2)CCN(CCCOc2ccc4c(c2)CCN4C(=O)/C=C/c2ccccc2Cl)CC3)no1 [TCMDC-141470] | 81.48 |
| COc1cccc([C@@H](CC(=O)Nc2cc(C(F)(F)F)ccc2OC)Nc2ccc(C#N)c3ccccc23)c1 [TCMDC-132309] | 11.85 |
| CN1CCN(CCCN(Cc2ccc(-c3cccc(CNCc4ccc5c(c4)OCO5)c3)cc2)C(=O)NC2CCCCC2)CC1 [TCMDC-140642] | 56.14 |
| Cc1cc(N(C)C2CCN(C)CC2)nc(Nc2ccc(Br)cc2)n1 [TCMDC-137015] | 43.74 |
| Cc1ccc(Cn2nc(Cl)c(N3CCNCC3)cc2=O)cc1NC(=O)Nc1ccc(-c2ccccc2)cc1 [TCMDC-141698] | 114.4 |
| CC(=O)Nc1ccc(CN2CCC(CNC(=O)c3cc(-c4cccc(Cl)c4)cs3)C2)cc1 (stereo not drawn) [TCMDC-134457] | -3.132 |
| Cn1cccc1CCNCc1ccc(-c2cccc(-c3nc4ccccc4[nH]3)c2)cc1.O=C(O)C(F)(F)F [TCMDC-132543] | 2.509 |
| CCN(CC)CCn1c2ccccc2c2ccc(C(=O)Nc3ccc4sc(C)nc4c3)cc21 [TCMDC-135280] | -1.763 |
| CCCc1cc(C(=O)N[C@@H](Cc2ccccc2)[C@H](O)CNC2CCOCC2)c(F)c(N2CCCCS2(=O)=O)c1 [TCMDC-135445] | 21.51 |
| CC(=O)Nc1ccc(CN2CCC(NC(=O)c3ccc(-c4cccc(C(F)(F)F)c4)s3)CC2)cc1 [TCMDC-134332] | 3.235 |
| N#Cc1nc2ccc(OCCN(Cc3ccccc3C(F)(F)F)c3ccc(C#N)c(C(F)(F)F)c3)cc2s1 [TCMDC-132798] | 33.49 |
| Cc1cc(NC(=O)Nc2ccc(Oc3ccccc3)cc2)c2ccccc2n1 [TCMDC-134657] | -9.366 |

| SMILES | % Inhibition [%] |
| --- | --- |
| O=C(Nc1ccc(C(=O)OCC2CCCN3CCCCC23)cc1)c1ccc(Cl)c(Cl)c1 (stereo not shown) [TCMDC-124027] | 3.603 |
| O=C(/C=C/c1ccccc1Cl)Nc1ccc(Br)c(OCCN2CCN(CCN3CCCC3)CC2)c1 [TCMDC-140961] | 38.25 |
| COc1ccc(-n2nc(C)c3c2NC(=O)CC3c2ccccc2OCc2ccc(F)cc2)cc1 (stereo not drawn) [TCMDC-124906] | 40.61 |
| CCc1cn2c3c(cc(C(=O)N[C@@H](Cc4cc(F)cc(F)c4)[C@H](O)CNC4CCOCC4)cc13)N(C)S(=O)(=O)CC2 [TCMDC-135797] | 26.1 |
| CCCCCCCc1c(C)[nH]c2ccccc2c1=O [TCMDC-137425] | 37.94 |
| CC(C)(C)c1ccc(CN2CCC(CNC(=O)c3cc(-c4ccccc4)nc4ccccc34)CC2)cc1 [TCMDC-139154] | 75.79 |
| O=C(c1ccc(-c2cnc3[nH]cc(-c4ccc(C(=O)N5CCOCC5)cc4)c3c2)cc1)N1CCOCC1 [TCMDC-132781] | -2.017 |
| Cc1cccc2[nH]c(-c3cccc(-c4ccc(NC(=O)NCc5cccc(F)c5)cc4)c3)nc12 [TCMDC-133289] | 46.25 |
| Cc1cccc2nc(-c3cccc(-c4ccc(CNCCc5ccncc5)cc4)c3)[nH]c12.O=C(O)C(F)(F)F [TCMDC-132846] | -3.628 |
| Clc1ccc(OCc2ccccc2)c(-c2nc(-c3nc4ncc(Br)cc4[nH]3)cs2)c1 [TCMDC-136729] | -65.34 |
| CCc1c(CCNCCCCCCNCCc2ccc(OC)c(OC)c2C)ccc(OC)c1OC [TCMDC-132051] | 107.2 |
| OC1(CNCc2ccccc2)CCN(CCc2c[nH]c3ccc(F)cc23)CC1 [TCMDC-131975] | 35.49 |
| CN1CCN(CCCN(Cc2cccc(-c3cccc(CNCCc4ccccc4)c3)c2)C(=O)Nc2ccccc2)CC1 [TCMDC-140594] | 106.2 |
| O=C(O)C(F)(F)F.c1ccc(-n2ncc(CNCc3ccc(-c4cccc(-c5nc6ccccc6[nH]5)c4)cc3)n2)cc1 [TCMDC-132564] | -40.42 |
| C[C@@H](NC(=O)NC(CCN1CCC2(CC1)CN(S(C)(=O)=O)c1ccccc12)c1ccc(Cl)c(Cl)c1)c1ccccc1 (stereo partly drawn) [TCMDC-141767] | 25.06 |
| Cc1nn(CC(C)C)c2sc(C(=O)N3CCN(S(=O)(=O)c4ccc(C#N)cc4)CC3)cc12 [TCMDC-125045] | 90.92 |
| Cc1[nH]c(C)c(-c2ccc(/C=C/c3ccccn3)cc2)c(=O)c1Cl [TCMDC-135787] | 58.19 |
| O=c1cc(NCCCNCc2ccc(Cl)c(Cl)c2)[nH]c2ccc(Cl)cc12 [TCMDC-139400] | 23.89 |
| COc1ccccc1C(C)NCC(=O)Nc1cc(C(F)(F)F)ccc1Cl (stereo not shown) [TCMDC-125041] | -2.208 |
| CC(C)c1sc(N2CCN(C)CC2)nc1C(=O)Nc1cccc2c1CCCC2 [TCMDC-134303] | -19.32 |
